Test results published in publication PMC5540273 (PLoS ONE, 2017).

Assays:
Settings in all cases: concentration: 1 μM, replicates: in singlicate; n = 1
[1] = tested on: PKMYT1
[2] = tested on: PKN1
[3] = tested on: PKN2
[4] = tested on: PLK1
[5] = tested on: PLK2
[6] = tested on: PLK3
[7] = tested on: PLK4
[8] = tested on: PRKCD
[9] = tested on: PRKCE
[10] = tested on: PRKCH
[11] = tested on: PRKCI
[12] = tested on: PRKCQ
[13] = tested on: PRKD1
[14] = tested on: PRKD2
[15] = tested on: PRKD3
[16] = tested on: PRKG1
[17] = tested on: PRKG2
[18] = tested on: T1, PRKR
T1 construct: gene EIF2AK2

[19] = tested on: PRKX
[20] = tested on: PRP4

Measured: %Inh
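Also: KINOMEscan kinase panel screen.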

Fc1ccc(-c2nn3c(OCC(F)(F)F)cccc3c2-c2ccncc2)cc1 [GW514784]
34%: [20]
14%: [9] | [16]
13%: [10]
25%: [11]
7%: [14] | [17]
3%: [19]
27%: [13]
12%: [12]
0%: all other assays above

O=C(NCCNc1ccnc(Nc2ccc(F)cc2)n1)c1cc2ccccc2s1 [GSK1379874]
4%: [19]
17%: [10]
49%: [20]
5%: [9] | [13]
0%: all other assays above

CCc1ccnc(/C=C/c2n[nH]c3cc(Sc4ccccc4C(=O)NC)ccc23)c1
83%: [7]
12%: [9]
15%: [14]
29%: [19]
9%: [2] | [8]
1%: [11]
0%: all other assays above

O=C(NOCC1CC1)c1ccc(F)c(F)c1Nc1ccc(I)cc1Cl
3%: [8]
28%: [9]
8%: [5] | [13]
0%: all other assays above
